Consider 37 compounds from PubChem BioAssay (NCI).

Compounds without any hit were thinned out: in the full panel of roughly 83,000, 20% have a hit.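 Treatment: one concentration, 48 hours, 96-well format. Scoring: percent growth, with anything below 10 considered active.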 Unmarked numbers belong to inactive results. Activity calls are given as the source filed them.

The assay relates to LOX IMVI melanoma. The assay is described as follows: NCI-60 one-dose screen, 48 h (100 = growth as untreated, 0 = no growth, -100 = all killed). As to conditions: 10 µM unless noted.
In the case of `COC(=O)[C@@H](C)C[C@H](Cc1ccccc1)NC(=O)c1nc([C@@H](C[C@H](C(C)C)N(C)C(=O)[C@@H](NC(=O)[C@H]2CCCN2C)C(C)C)OC(C)=O)sc1C`, the growth is 25.6%.
The figure for `CCCCCSC1C2C(=O)C(Br)=CC13CCNc1c(O)c4c5c(c13)=[N+]2CCC=5C=N4` (configuration not stated) is -71% (active); for `CC1=C(CCCOC(=O)CN)C2=C(C)C3(CC3)[C@@](C)(O)C(=O)C2=C1` it is 88.6%; for `COC(=O)CC[C@H](Cc1ccccc1)NC(=O)c1csc([C@@H](C[C@H](C(C)C)N(C)C(=O)[C@@H](NC(=O)[C@H]2CCCCN2C)C(C)C)OC(C)=O)n1` it is 29.3%.
For the compound `COC(=O)CC12CC(NC(=O)c3csc([C@@H](C[C@H](C(C)C)N(C)C(=O)[C@@H](NC(=O)[C@H]4CCCCN4C)C(C)C)OC(C)=O)n3)(C1)C2`, the growth is 23.3%.
The figure for `O=C1CNC(c2ccccc2)c2cc(Cl)ccc2N1` (configuration not stated) is 96.3%; for `CC1(C)N=C(N)N=C(N)N1c1cccc(CCCCc2ccc(Cl)c(S(=O)(=O)F)c2)c1` it is 16.5%.
On to `CC(=O)O[C@H](C[C@H](C(C)C)N(C)C(=O)[C@@H](NC(=O)[C@H]1CCCCN1C)C(C)C)c1nc(C(=O)N[C@@H](Cc2ccccc2)C[C@H](C)C(=O)O)c(C(C)C)s1`, for which the growth is 10.5%.
For `COC(=O)[C@@H](C)C[C@H](Cc1ccccc1)NC(=O)c1csc(CC[C@H](C(C)C)N(C)C(=O)[C@@H](NC(=O)[C@H]2CCCCN2C)C(C)C)n1`, the growth was 28.6%.
Regarding `CCOP(=O)(NC[C@H]1O[C@](O)(CO)[C@@H](O)[C@@H]1O)OCC`, the growth was 92.8%.
On to `COc1cc([C@@H]2c3cc4c(cc3[C@H](OC(C)=O)[C@H]3COC(=O)[C@H]23)OCO4)cc(OC)c1OC`, for which the growth is 18.7%.
The figure for `COC(=O)[C@@H](C)C[C@H](Cc1cn(C)c2ccccc12)NC(=O)c1csc([C@@H](C[C@H](C(C)C)N(C)C(=O)[C@@H](NC(=O)[C@H]2CCCCN2C)C(C)C)OC(C)=O)n1` is 19.1%; for `CCOC(=O)[C@@H](C)C[C@H](Cc1ccccc1)NC(=O)c1csc([C@@H](C[C@H](C(C)C)N(C)C(=O)[C@@H](NC(=O)[C@H]2CCCCN2C)C(C)(C)C)OC(C)=O)n1` it is 10.1%.
In the case of `CC1=C(CCCNS(C)(=O)=O)C2=C(C)C3(CC3)[C@@](C)(O)C(=O)C2=C1`, the growth is 2.21% (active).
Regarding `COC(=O)[C@@H](C)C[C@H](Cc1ccccc1)NC(=O)c1cccc([C@@H](C[C@H](C(C)C)N(C)C(=O)[C@@H](NC(=O)[C@H]2CCCCN2C)C(C)C)OC(C)=O)n1`, the growth was 13.6%.
As for `CNC(=O)Oc1ccc(C(C)(C)C)cc1OC(=O)NC`, the growth is 92.4%.
Consider `CC1(C)C(C(=O)c2cn(CCCCF)c3ccccc23)C1(C)C`, for which the growth was 92.9%.
With `CC(=O)O[C@H](C[C@H](C(C)C)N(C)C(=O)[C@@H](NC(=O)[C@H]1CCCCN1C)C(C)C)c1nc(C(=O)NC2CCC(C(=O)O)CC2)cs1` (some centres not stated), the growth is 35.5%.
For the compound `CCCC[C@H](NC(=O)[C@H]1CCCN1C)C(=O)N(C)[C@H](C[C@@H](OC(C)=O)c1nc(C(=O)N[C@@H](Cc2ccccc2)C[C@H](C)C(=O)OCC)cs1)C(C)C`, the growth was 20.8%.
Turning to `CCOC(=O)[C@@H](C)C[C@H](Cc1ccccc1)NC(=O)c1csc([C@@H](C[C@H](C(C)C)N(C)C(=O)CNC(=O)[C@H]2CCCCN2C)OC(C)=O)n1`, the growth was 34.3%.
Consider `COc1ccc([As]=[As]c2ccc(OC)c(NCS(=O)(=O)O)c2)cc1NCS(=O)(=O)O` (configuration not stated), for which the growth was 5.45% (active).
`CC1=C(CCCOC(=O)[C@H](N)CC(C)C)C2=C(C)C3(CC3)[C@@](C)(O)C(=O)C2=C1`: the growth is 41.8%.
Take `O=[N+]([O-])c1cc(I)cc([N+](=O)[O-])c1`: the growth is 91.8%.
The result for `CC(=O)OC[C@]1(C)C=C2C(=O)[C@](C)(O)C3(CC3)C(C)=C2[C@H]1OC(=O)N(C)CCN(C)C(=O)OC(C)(C)C` reads -6.97% (active); that for `CC[C@H](C)[C@H](NC(=O)[C@H]1CCCCN1C)C(=O)N(C)[C@H](CCc1nc(C(=O)N[C@@H](Cc2ccccc2)C[C@H](C)C(=O)OC)cs1)C(C)C`, 24%.
For the compound `COc1ccc(Nc2ccc([N+](=O)[O-])cc2[N+](=O)[O-])cc1CN(CCCl)CCCl`, the growth was 3.66% (active).
Turning to `COC(=O)CCc1c[nH]c2ccc(N(CCCl)CCCl)cc12`, the growth is 29.7%.
For `Nc1c(F)cc(-c2nc3cc(F)ccc3[se]2)cc1F`, the growth was 89.3%.
On to `COC(=O)[C@@]1(C)CC[C@]2(C)CC[C@]3(C)C4=CC=C5C(=CC(=O)C(O)=C5C)[C@]4(C)CC[C@@]3(C)[C@@H]2C1`, for which the growth is -90.5% (active).
Regarding `COC(=O)[C@@H](C)C[C@H](Cc1ccccc1)NC(=O)c1nc([C@@H](C[C@H](C(C)C)N(C)C(=O)[C@@H](NC(=O)[C@H]2CCCCN2C)C(C)C)OC(C)=O)sc1C`, the growth is 12.4%.
As to `CC(=O)O[C@H](C[C@H](C(C)C)N(C)C(=O)[C@@H](NC(=O)[C@H]1CCCN1C)C(C)C)c1nc(C(=O)N[C@@H](Cc2ccccc2)C[C@H](C)C(=O)O)c(C)s1`, the growth was 27.4%.
As to `CCOC(=O)[C@@H](C)C[C@H](Cc1ccccc1)NC(=O)c1csc([C@@H](C[C@H](C(C)C)N(C)C(=O)[C@H](CCC(C)C)NC(=O)[C@H]2CCCCN2C)OC(C)=O)n1`, the growth was 15.2%.
In the case of `COC(=O)C12CC(NC(=O)c3csc([C@@H](C[C@H](C(C)C)N(C)C(=O)[C@@H](NC(=O)[C@H]4CCCCN4C)C(C)C)OC(C)=O)n3)(C1)C2`, the growth was 22.2%.
For `Clc1ccc2nnnn2n1`, the growth is 16.3%.
`CC[C@H](C)[C@H](NC(=O)[C@H]1CCCCN1C)C(=O)N(C)[C@H](C[C@@H](O)c1nc(C(=O)N[C@@H](Cc2ccccc2)C[C@H](C)C(=O)O)cs1)C(C)C`: the growth is 52.2%.
`N#C[S-].[Au+].c1ccc(CN2[CH-]N(Cc3ccccc3)C(c3ccccc3)=C2c2ccccc2)cc1`: the growth was 7.61% (active).
As to `CCCCCCCCCCCCNC(c1ccccc1)C(O)c1ccccc1` (configuration not stated), the growth was 49.8%.
